Article PMC11024108

Biological target: Malate dehydrogenase, mitochondrial (UniProt P40926)
Experiment: cross-link between two proteins; cross-linking mass spectrometry

Sequence of Succinate dehydrogenase [ubiquinone] flavoprotein subunit, mitochondrial, P31040 (P31040 whole entry): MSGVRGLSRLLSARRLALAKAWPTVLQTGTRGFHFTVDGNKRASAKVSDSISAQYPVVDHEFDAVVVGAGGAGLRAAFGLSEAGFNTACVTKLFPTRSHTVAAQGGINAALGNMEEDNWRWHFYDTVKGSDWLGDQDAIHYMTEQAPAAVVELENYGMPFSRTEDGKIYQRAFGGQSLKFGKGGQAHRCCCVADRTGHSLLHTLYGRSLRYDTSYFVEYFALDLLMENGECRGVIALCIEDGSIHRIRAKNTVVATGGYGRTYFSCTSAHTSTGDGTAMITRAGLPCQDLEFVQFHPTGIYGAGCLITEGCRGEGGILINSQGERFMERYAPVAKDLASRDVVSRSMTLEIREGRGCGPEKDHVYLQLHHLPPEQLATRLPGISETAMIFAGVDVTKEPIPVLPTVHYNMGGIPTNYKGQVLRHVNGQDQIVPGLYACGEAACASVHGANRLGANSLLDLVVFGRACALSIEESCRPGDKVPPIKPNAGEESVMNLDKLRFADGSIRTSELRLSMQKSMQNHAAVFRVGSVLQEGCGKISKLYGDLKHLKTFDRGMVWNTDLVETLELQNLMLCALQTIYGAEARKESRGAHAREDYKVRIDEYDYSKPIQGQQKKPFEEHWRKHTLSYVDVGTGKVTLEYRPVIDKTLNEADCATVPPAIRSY
Sequence of Peptidyl-prolyl cis-trans isomerase F, mitochondrial, P30405 (P30405 whole entry): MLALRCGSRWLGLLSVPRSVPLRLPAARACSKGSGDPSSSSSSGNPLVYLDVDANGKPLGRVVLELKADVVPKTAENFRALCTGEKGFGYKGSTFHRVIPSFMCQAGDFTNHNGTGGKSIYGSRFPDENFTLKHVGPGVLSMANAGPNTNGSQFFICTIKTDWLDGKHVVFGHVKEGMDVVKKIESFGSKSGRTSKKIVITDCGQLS

Listed as a hit, yes:
Succinate dehydrogenase [ubiquinone] flavoprotein subunit, mitochondrial, P31040
Dihydrolipoyl dehydrogenase, mitochondrial, P09622
Aldehyde dehydrogenase family 1 member B1, mitochondrial, P30837
Aldehyde dehydrogenase, mitochondrial, P05091
Peptidyl-prolyl cis-trans isomerase F, mitochondrial, P30405
Glutathione reductase, mitochondrial, P00390
